Screens: PubChem BioAssay, several laboratories
BoNT-A LC inh2: blocks Botulinum neurotoxin A light chain protease. multiplex microsphere protease substrate cleavage, flow cytometry. inhibition, % at 10 µM. 0.17% of 360,000 active. AID 588499; in the data active means inhibition above about 30%; inconclusive means no clear call, values can overlap the other calls; further: plate controls were buffer without enzyme for full effect and enzyme alone for no effect
3CLpro inhibitor: SARS-CoV 3CLpro protease inhibition; P0C6X7; recombinant SARS-CoV 3CLpro, quenched FRET peptide cleavage; inhibition, % at 6 µM; 0.14% of 290,000 active; AID 1706; in the data active means inhibition above about 12%
Anthrax LF prot: blocks Bacillus anthracis lethal factor protease | P15917 | multiplex microsphere protease cleavage assay, LF | inhibition, % at 10 µM | 0.12% of 360,000 active; in the data active means inhibition above about 30%; inconclusive means no clear call, values can overlap the other calls; further: plate controls were buffer without enzyme for full effect and enzyme alone for no effect
Target sequence (P15917 whole entry, looked up): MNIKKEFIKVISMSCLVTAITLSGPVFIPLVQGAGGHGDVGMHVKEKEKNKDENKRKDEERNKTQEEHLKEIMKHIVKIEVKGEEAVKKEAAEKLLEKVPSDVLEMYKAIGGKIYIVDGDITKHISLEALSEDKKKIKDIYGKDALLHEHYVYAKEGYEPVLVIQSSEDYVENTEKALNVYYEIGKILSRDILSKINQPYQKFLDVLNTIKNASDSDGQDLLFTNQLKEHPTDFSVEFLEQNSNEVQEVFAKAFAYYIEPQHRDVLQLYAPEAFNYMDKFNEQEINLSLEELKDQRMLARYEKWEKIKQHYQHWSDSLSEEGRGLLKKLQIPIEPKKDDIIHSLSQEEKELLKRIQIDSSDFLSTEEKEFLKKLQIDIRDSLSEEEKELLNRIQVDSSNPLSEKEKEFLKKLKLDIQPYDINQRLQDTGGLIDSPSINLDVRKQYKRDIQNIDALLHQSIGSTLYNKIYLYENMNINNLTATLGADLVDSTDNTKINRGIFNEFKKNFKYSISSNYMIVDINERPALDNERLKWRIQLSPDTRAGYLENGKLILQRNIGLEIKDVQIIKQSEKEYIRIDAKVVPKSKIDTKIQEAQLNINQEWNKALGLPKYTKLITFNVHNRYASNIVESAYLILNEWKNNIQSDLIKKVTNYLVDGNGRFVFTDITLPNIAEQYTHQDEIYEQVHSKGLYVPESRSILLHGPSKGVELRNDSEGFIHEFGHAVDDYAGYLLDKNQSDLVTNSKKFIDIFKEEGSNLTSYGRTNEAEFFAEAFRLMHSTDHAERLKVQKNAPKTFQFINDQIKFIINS
BoNT-F LC inh: BoNT F light chain protease inhibition; AID 588497; inhibition, % at 10 µM; 0.22% of 360,000 active; Multiplex microsphere protease cleavage assay, flow cytometry; in the data active means inhibition above about 35%, passing the limit was not always enough; inconclusive means no clear call, values can overlap the other calls; further: plate controls were buffer without enzyme for full effect and enzyme alone for no effect
Autofluor counter: compound fluorescence in toxin protease inhibitor counterscreen. compound autofluorescence counterscreen, microsphere flow cytometry; stronger effect = higher value. fluorescence intensity (test concentration not listed). 3.1% of 360,000 active; in the data active means fluorescence intensity above about 16000; inconclusive means no clear call, values can overlap the other calls
BJeLR lethal: BJeLR cell viability loss; 0.17% of 300,000 active; BJeLR (HRASV12) viability, CellTiter-Glo ATP luminescence, 48 h; inhibition, % (no concentration beside the values); AID 1554; in the data active means inhibition above about 50%; inconclusive means no clear call, values can overlap the other calls
BoNT-A LC CP1: inhibitors of Botulinum neurotoxin A light chain protease; multiplex microsphere protease assay, flow cytometry; 3% of 720 active; inhibition, % at 10 µM; AID 602139; shares compounds with BoNT-F LC inh; in the data active means inhibition above about 32%
BoNTF LC inh 1: blocks botulinum neurotoxin F light chain protease. shares compounds with BoNT-F LC inh. multiplex microsphere protease cleavage assay, flow cytometry. inhibition, % at 10 µM. 720 tested, under 10 active. AID 602140
Anthrax LF CP1: inhibitors of Bacillus anthracis lethal factor protease. shares compounds with BoNT-F LC inh. multiplex microsphere protease cleavage assay, LF. inhibition, % at 10 µM. 720 tested, under 10 active. AID 602142
* marks the source's active call; other numbers are inactive results; u = inconclusive; x = no result given; + = active, no number. The list is not random: actives were taken first. Their share in the collection is about 3.6%. Unless noted, how the calls were made is not given here.

SMILES | BoNT-A LC inh2 | 3CLpro inhibitor | Anthrax LF prot | BoNT-F LC inh | Autofluor counter | BJeLR lethal | BoNT-A LC CP1 | BoNTF LC inh 1 | Anthrax LF CP1
Cc1ccc2cc(C(c3nnnn3C(C)(C)C)N3CCCCCC3)c(=O)[nH]c2c1 (stereo not given) | 1 | -2 | -2 | 5 | 10312 | -5 | 0 | 0 | -4
COc1ccc(NC(=O)CSc2nc(N)c3cc4c(nc3n2)CC(C)(C)OC4)cc1 | 4 | 6 | 11 | 47* | 4147 | -6 | 0 | 3 | 2
O=C(Nc1ccc(Nc2ccncc2)cc1)c1ccc([N+](=O)[O-])cc1 | 1 | -4 | 36* | -8 | 3510 | 11 | -1 | -10 | -2
COc1ccc(S(=O)(=O)NC(C)C(=O)NCc2cccnc2)cc1OC (stereo not given) | -1 | -2 | -8 | 44* | 3728 | -3 | 1 | -3 | 0
COc1cc(OC)cc(C(=O)NCc2ccc3c(c2)OCO3)c1 | -1 | 1 | 9 | u | 3997 | -2 | x | x | x
O=S(=O)(Nc1ccc(Cl)nn1)c1ccccc1 | 6 | 9 | 0 | 38* | 4098 | 2 | -2 | -1 | -3
Cc1cc(C)n(-c2nc(NCCN(C)C)c3c4c(sc3n2)COC(C)(C)C4)n1 | 1 | 1 | u | 29 | 3541 | -7 | x | x | x
CCC1CCCCN1CC(=O)c1c(C)[nH]c2ccc(OC)cc12 (stereo not given) | -9 | 4 | 6 | u | 5804 | 3 | x | x | x
O=C(COc1ccccc1)N1c2ccccc2Sc2ccccc21 | -1 | 0 | -5 | -4 | 7743 | -3 | x | x | x
Cc1cccc(NC(=O)CN2CCN(C(=O)CN3C(=O)NC4(CCCCC4C)C3=O)CC2)c1C (stereo not given) | -1 | x | 2 | 2 | 3902 | x | x | x | x
CCC(C)(C)n1nnnc1C(c1cc2cc(C)cc(C)c2[nH]c1=O)N1CCN(C(=O)c2ccco2)CC1 (stereo not given) | 1 | 2 | -3 | 5 | 5067 | -6 | 0 | -1 | 2
COc1cccc(OCCNC(=O)c2cc(OC)c(OC)c(OC)c2)c1 | 0 | 2 | -14 | 40* | 3054 | -16 | -1 | 0 | 2
COc1cccc(N2CC(O)Cn3c2nc2c3c(=O)[nH]c(=O)n2C)c1 (stereo not given) | 7 | -4 | 4 | 41* | 3007 | -10 | 1 | -2 | 0
Nc1nc2ccccc2nc1N1CCCC1 | 32* | -1 | 1 | 42* | 11493 | -5 | -1 | 1 | 1
O=C(c1nn2c(C(F)(F)F)cc(-c3cccs3)nc2c1Br)N1CCCc2ccccc21 | 47* | 2 | 19 | 18 | 2108 | 3 | 7 | -2 | 6
COc1ccc(NC(=O)c2nn(C34CC5CC(CC(C5)C3)C4)cc2[N+](=O)[O-])cc1 | -1 | 2 | -2 | -12 | 2073 | -2 | x | x | x
CCOC(=O)C1=C(COC(=O)CCOc2cc(C)ccc2C)NC(=O)NC1C (stereo not given) | -2 | x | -1 | 1 | 8750 | x | x | x | x
CCCN1CCC(=O)N([C@H](CSc2ccc(OC)cc2)c2ccccc2)CC1 | 1 | x | -2 | -1 | 4532 | 5 | x | x | x
CC(C)n1cnc2cc(NCc3ccccc3O)ccc21 | -1 | -3 | 4 | 7 | 3499 | -1 | x | x | x
CC(C)N(C(=O)Cn1cc(S(=O)(=O)CC(=O)Nc2ccccc2)c2ccccc21)C(C)C | 0 | 0 | 9 | -7 | 6294 | 0 | x | x | x
COc1ccc(C2CC(c3ccc(F)cc3)n3nc(NC(=O)c4ccco4)nc3N2)cc1 (stereo not given) | -1 | 4 | -9 | -4 | 6286 | -13 | -2 | -12 | -5
CCOC(=O)N1CCN(S(=O)(=O)c2ccc(F)c(C(=O)Nc3cccc(Cl)c3C)c2)CC1 | -1 | -2 | -4 | -11 | 2639 | 0 | x | x | x
COc1ccc(NC(=O)C2CC(c3ccc(Cl)cc3)=NO2)cc1 (stereo not given) | 0 | 3 | 45* | -1 | 3152 | -5 | 0 | -6 | -2
Cc1nc2ccc([N+](=O)[O-])cc2c(=O)n1Cc1cccc(F)c1 | 4 | 4 | 60* | 85* | 7839 | 8 | -3 | -11 | 0
N=c1sc2ccccc2n1-c1ccccc1 | 32* | -4 | 27 | 20 | 10239 | 7 | 2 | 0 | 2
SMILES | BoNT-A LC inh2 | 3CLpro inhibitor | Anthrax LF prot | BoNT-F LC inh | Autofluor counter | BJeLR lethal | BoNT-A LC CP1 | BoNTF LC inh 1 | Anthrax LF CP1
CCCn1c(SCC(=O)NC(C)(C)C)nnc1-c1ccco1 | 1 | 1 | -7 | -10 | 4753 | -1 | x | x | x
CC1(C)CC(=O)C(C(c2ccc(Br)cc2)C2C(=O)CC(C)(C)CC2=O)C(=O)C1 | -3 | 3 | 9 | u | 3905 | 25 | x | x | x
CCN(CC)S(=O)(=O)c1cccc(C(=O)NC(C(=O)NNC(=O)c2ccccc2F)C(C)C)c1 (stereo not given) | -1 | x | -11 | 1 | 2889 | x | x | x | x
O=C(Nc1ccccc1C(=O)O)c1cc(S(=O)(=O)Nc2cccc(F)c2)ccc1Cl | -2 | 1 | 2 | u | 4123 | -8 | 0 | -3 | 5
CC1CN(C2CCCCC2)C(=S)NC1=O (stereo not given) | 0 | x | 0 | 1 | 3923 | x | x | x | x
CCOc1ccc(C(=O)N2CCCC(c3nc(-c4cccs4)no3)C2)cc1 (stereo not given) | -1 | -1 | -5 | -3 | 4435 | -3 | x | x | x
COc1ccccc1NC(=O)NS(=O)(=O)c1ccc(C)cc1 | 1 | -4 | -5 | 7 | 8269 | 6 | x | x | x
Cc1nc(NC(=O)CSc2ccccc2N)sc1C | x | 1 | x | x | x | -6 | x | x | x
O=C(Nc1ccccc1C(=O)O)c1cccc(S(=O)(=O)Nc2ccc(Br)cc2)c1 | -1 | 3 | 2 | 16 | 2788 | -5 | 0 | -2 | 0
Cc1ccc2cc(C#N)c(N3CCN(C(=O)c4cccs4)CC3)nc2c1 | -3 | -3 | -12 | 40* | 3441 | -2 | -3 | -10 | -5
O=C(O)CC1(CC(=O)Nc2ccc(C(F)(F)F)cc2)CCCC1 | 2 | 6 | 4 | 40* | 4111 | -6 | 1 | -2 | 2
C=CCn1c(C)nnc1SCC(=O)Nc1ccc2c(c1)OCCO2 | 0 | x | -2 | -3 | 2910 | x | x | x | x
COc1cc(S(=O)(=O)NCc2ccccc2)ccc1Br | 0 | -1 | -1 | 0 | 2428 | -7 | x | x | x
CCCCn1c(SCC(=O)NCc2ccco2)nc2ccccc2c1=O | x | 2 | x | x | x | -8 | x | x | x
O=C(CSc1ccc(-c2ccc(F)cc2)nn1)NCc1ccco1 | -1 | -6 | 2 | -5 | 9284 | -4 | x | x | x
O=C(NC(=S)Nc1ccc2c(c1)OCO2)c1ccc(Cl)cc1 | -2 | 2 | 0 | -19 | 2408 | -8 | x | x | x
